Only some compounds are listed: those with a hit (about 21% of all), similar ones and a draw of the others.
Pf growth 96h: P. falciparum growth inhibition at 96 hour, primary screen for plastid delayed-death inhibitors; P. falciparum luciferase reporter growth, 96 h; Potency, µM (series often up to 28.7 µM), for inactives: top-dose activity change, negative = inhibition, usual class: inhibitors; 6.9% of 320,000 active; AID 504834; further: potency means the concentration at half of the fitted maximal effect; on the % scale 0 is the no-effect control and ±100 the full control effect
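Two parasite generations (96 h, 37 C, 5% CO2) of compound exposure in infected erythrocytes (0.05% parasitemia, 2% hematocrit). Luciferase-reporter P. falciparum; decreased luminescence indicates inhibited growth, aimed at apicoplast-acting delayed death.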
HCV inh: HCV inhibition; Huh7.5.1 HCVcc-Cre infection, luciferase reporter, 44 h; Potency, µM (doses to about 41.8 µM), inactives show at the highest dose activity change, negative = inhibition, most hits filed as inhibitors; 3.4% of 340,000 active; further: potency means the concentration at half of the fitted maximal effect; on the % scale 0 is the no-effect control and ±100 the full control effect
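Infectious HCV cell culture screen: compound-treated cells (1,000/well, pre-plated 4 h) are infected with HCVcc-Cre at roughly 0.5 moi and grown 44 h. Infection is quantified by luciferase signal after 15 min substrate incubation at room temperature.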
AMA1-RON2 inh: disrupts binding of P. falciparum AMA1 to RON2; AlphaScreen AMA1-biotinylated RON2 peptide binding; Potency, µM (doses to about 58.2 µM), for the others: at the highest dose activity change, negative = inhibition, most hits filed as inhibitors; 0.2% of 360,000 active;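 further: potency means the concentration at half of the fitted maximal effect; 0% = vehicle wells and -100% = peptide control; nearly all actives have a fitted effect of over 45% in size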
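AMA1 (3D7) with his tag at 25 nM final met compounds first, then biotinylated RON2 peptide at 25 nM; detection used donor plus acceptor beads, 10 µg/mL apiece, read by AlphaScreen after 30 min at room temperature.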
Pf growth 48h: inhibits P. falciparum growth in the first generation, 48 h; P. falciparum luciferase growth in erythrocytes, 48 h; Potency, µM (top dose mostly 28.7 µM), inactives show top-dose activity change, negative = inhibition, usual class: inhibitors; 5.9% of 310,000 active; further: potency means the concentration at half of the fitted maximal effect; on the % scale 0 is the no-effect control and ±100 the full control effect
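Erythrocytes infected with P. falciparum carrying an integrated firefly luciferase reporter (2% hematocrit, 0.1% parasitemia final) were exposed to compounds in RPMI 1640 with 0.5% Albumax at 37 C, 5% CO2. Growth inhibition was scored as reduced luminescence.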
Shiga inhibitor: Shiga toxin inhibition. inhibition, % at 38.7 µM. Vero cells, Shiga toxin protein synthesis inhibition reporter. 9.2% of 290,000 active; in the data active means inhibition mostly above about 28%, no sharp cut-off; inactive means mostly below about 43%; further: 0% is about no effect
CHX counter: counter-screen for Shiga toxin inhibitors: cycloheximide protein synthesis inhibition; AID 2314; max response, %; cell reporter, cycloheximide protein synthesis inhibition counterscreen; 12% of 300,000 active; in the data active means max response mostly above about 13%, no sharp cut-off; inactive means mostly below about 14%; further: read at 38.3 µM for the half of the compounds with a filed dose; 0% is about no effect
Starred values were filed as active, the others as inactive. Unless noted, the call rests on the fitted dose curve; in most records, active means well fitted curve in the direction sought with a large enough effect; inconclusive means small, poorly fitted or top-dose-only effect, or another doubt; inactive means no such curve, though single readings can be large; an effect the other way counts as inactive or inconclusive.

What do the screens show for `CC(=O)N1CCc2c(sc(NC(=O)C3CCCN3S(=O)(=O)c3cccs3)c2C(N)=O)C1` (centres undefined)?
Pf growth 96h: inconclusive; HCV inh: -17%; AMA1-RON2 inh: 7%; Pf growth 48h: inconclusive

Results for Cc1cccc(OS(=O)(=O)NC(=O)OCC2CCCN3CCCCC23)c1 (centres undefined) ?
Pf growth 96h: 24%; HCV inh: 9%; AMA1-RON2 inh: 30%; Pf growth 48h: -5%; Shiga inhibitor: -9; CHX counter: -6

How did O=C1C(c2ccccc2)SC(=Nc2ccccc2)N1S(=O)(=O)c1ccccc1 (centres undefined) do in these assays?
HCV inh: 10%; AMA1-RON2 inh: -2%; Pf growth 48h: 19%; Shiga inhibitor: 45; CHX counter: 30*

How did CC1(C(=O)Nc2cnc3ccccc3c2)CCN1C(=O)CC(c1ccccc1)c1ccccc1 (centres undefined) do in these assays?
AMA1-RON2 inh: -5%

How did CCS(=O)(=O)N1Cc2ccccc2CC1C(=O)Nc1ccc(F)cc1 (centres undefined) do in these assays?
Pf growth 96h: -1%; HCV inh: 13%; AMA1-RON2 inh: -5%; Pf growth 48h: 135%; Shiga inhibitor: 36*; CHX counter: 24*

How did CC(C)OC(=O)Cn1nnc2c(cnn2-c2ccccc2)c1=O do in these assays?
Pf growth 96h: -29%; HCV inh: 9%; AMA1-RON2 inh: 5%; Pf growth 48h: 130%; Shiga inhibitor: 65*; CHX counter: 46*

How did CCN1CCN(C(=S)NC(=O)/C=C/c2cccs2)CC1 do in these assays?
Pf growth 96h: 9%; HCV inh: 8%; AMA1-RON2 inh: 52%; Pf growth 48h: -17%; Shiga inhibitor: 3; CHX counter: 17

What do the screens show for `CCc1ccccc1Oc1nc(NCCOC)nc2cc(-c3ccccc3)sc12`?
AMA1-RON2 inh: -3%

How did O=C1C(=C(I)I)c2ccccc2-c2ccccc21 do in these assays?
HCV inh: 8.9µM*; AMA1-RON2 inh: inconclusive

How did N#Cc1ccc(NC(=O)Cn2c3[n+](c4ccc(C(F)(F)F)cc42)CCCCC3)cc1 do in these assays?
Pf growth 96h: 4.7µM*; HCV inh: 26%; AMA1-RON2 inh: -6%; Pf growth 48h: 12µM*; Shiga inhibitor: -4; CHX counter: 0

Results for COc1ccc(N(C(=O)c2ccc(S(=O)(=O)N3CCCC3)cc2)C2C=CS(=O)(=O)C2)cc1 (centres undefined) ?
Pf growth 96h: 0%; HCV inh: 23%; AMA1-RON2 inh: -2%; Pf growth 48h: 8%; Shiga inhibitor: -17; CHX counter: -3

How did Cc1noc(C)c1-c1ccc2ncnc(NCc3cccc(F)c3)c2c1 do in these assays?
Shiga inhibitor: -4; CHX counter: 1

How did CCCCC(=O)Nc1ccc(C(=O)c2ccccc2)cc1 do in these assays?
Pf growth 96h: 32%; HCV inh: -14%; AMA1-RON2 inh: 21%; Pf growth 48h: 26%; Shiga inhibitor: 49*; CHX counter: 35*

What do the screens show for `CC(=O)Nc1ccn(C2OC(C(COC(C)=O)NC(=O)C(CCCCNC(=O)OCc3ccccc3)NC(=O)OC(C)(C)C)C(OC(C)=O)C2OC(C)=O)c(=O)n1` (centres undefined)?
Shiga inhibitor: -5; CHX counter: 6

Results for CCOC(=O)c1ccc(N2C(=O)C(O)=C(C(C)=O)C2c2ccccc2)cc1 (centres undefined) ?
Pf growth 96h: -9%; HCV inh: 2%; AMA1-RON2 inh: 3%; Pf growth 48h: -27%; Shiga inhibitor: 3; CHX counter: -4

What do the screens show for `CC(C)(C)c1csc(NC(=O)Cc2cccs2)n1`?
Pf growth 96h: -9%; HCV inh: 4%; AMA1-RON2 inh: -7%; Pf growth 48h: 12%; Shiga inhibitor: 61*; CHX counter: 33*

How did [O][C@H]1[C@@H](O)[C@@H](CO)O[C@@H](O[C@@H]2[C@@H]3OC[C@H]2O[C@H](O[C@@H]2[C@@H](O)[C@H](C[C@@H]4[C@@H]5OC[C@H]4O[CH][C@@H]5O)O[C@H](CO)[C@@H]2OS(=O)(=O)O)[C@@H]3OS(=O)(=O)O)[C@@H]1O do in these assays?
Shiga inhibitor: 19; CHX counter: -13

How did CN1CCN(S(=O)(=O)c2ccc3[nH]c(=O)oc3c2)CC1 do in these assays?
Pf growth 96h: 9%; HCV inh: 29%; AMA1-RON2 inh: 1%; Pf growth 48h: 6%; Shiga inhibitor: -7; CHX counter: -2

What do the screens show for `Cc1cc([N+](=O)[O-])ccc1NCc1ccco1`?
Pf growth 96h: -26%; HCV inh: -16%; AMA1-RON2 inh: -8%; Pf growth 48h: 46%; Shiga inhibitor: -6; CHX counter: 7

Results for c1ccc(C[n+]2c(-c3ccccc3)csc2Nc2ccccc2)cc1 ?
Pf growth 96h: 9.3µM*; HCV inh: inconclusive; AMA1-RON2 inh: -3%; Pf growth 48h: inconclusive; Shiga inhibitor: 36; CHX counter: 15*

What do the screens show for `O=C1c2cccnc2C(=O)N1Cc1ccc(S(=O)(=O)N2CCN(c3ccccc3)CC2)cc1`?
Pf growth 96h: 31%; HCV inh: -8%; AMA1-RON2 inh: 5%; Pf growth 48h: 33%; Shiga inhibitor: -6; CHX counter: 6

Results for COc1ccc(-n2nc(C(=O)NCCc3ccc(OC)c(OC)c3)c3c4ccccc4n(C)c3c2=O)cc1 ?
Shiga inhibitor: -12; CHX counter: -4

What do the screens show for `CC1(C)OC(=O)C2=C(C[C@@H](C3CCCCC3)O[C@H]2c2ccc(Cl)cc2)O1`?
AMA1-RON2 inh: -2%

What do the screens show for `CC(C)c1ccc(C(=O)NNC(=O)C2C3CCC(C3)C2C(=O)O)cc1` (centres undefined)?
Pf growth 96h: 197%; Pf growth 48h: 103%; Shiga inhibitor: 101*; CHX counter: 39*

What do the screens show for `COc1cccc(-n2c(SCC(=O)Nc3cc(C)on3)nc3c([nH]c4ccccc43)c2=O)c1`?
Pf growth 96h: inconclusive; HCV inh: inconclusive; AMA1-RON2 inh: -6%; Pf growth 48h: inconclusive; Shiga inhibitor: -5; CHX counter: 5

What do the screens show for `COc1ccc(OCC(=O)N2c3ccccc3CCc3ccccc32)cc1`?
Pf growth 96h: 270%; HCV inh: -2%; AMA1-RON2 inh: 1%; Pf growth 48h: inconclusive; Shiga inhibitor: -11; CHX counter: 1

Source: PubChem BioAssay (National Center for Advancing Translational Sciences (NCATS))
